{"source": "PubChem BioAssay (NCI)", "note": "Compounds without any hit were thinned out: in the full panel of roughly 83,000, 20% have a hit.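 For each line, cells grew in 96-well plates with the test compound present at a single concentration for 48 hours.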 Calls of active or inactive are those of the source. Rule for the calls: active = growth percent below 10; inactive = the rest.", "data": [{"system": "MDA-MB-468 breast", "assay": "NCI-60 one-dose screen, 48 h (100 = growth as untreated, 0 = no growth, -100 = all killed)", "details": "10 µM unless noted", "values": [{"smiles": "O=c1c2sc3ncc(Br)cc3c2ncn1-c1cccc(Cl)c1", "growth": "89.8% (inactive)"}, {"smiles": "O=C(O)CCCN1C(=O)CSC1=S", "growth": "99.3% (inactive)"}, {"smiles": "CN(C)CCCOc1c2ccccc2nc2c1oc1ccc(Cl)cc12", "growth": "-3.66% (active)"}, {"smiles": "COC1=CC(c2ccc[nH]2)=N/C1=C\\c1[nH]c(C)c(C(=O)OCCn2cc(CCC[C@@H]3Cc4cc(O)ccc4C4CC[C@]5(C)[C@@H](O)CC[C@H]5C43)nn2)c1C", "note": "(stereo partly drawn)", "growth": "78% (inactive)"}, {"smiles": "CCC(C)(C)C1CCC(O)CC1", "note": "(stereo not drawn)", "growth": "104% (inactive)"}, {"smiles": "COc1ccccc1C(OC(C)=O)OC(C)=O", "growth": "98% (inactive)"}, {"smiles": "C/C(=C\\CCc1ccsc1)CC/C=C(\\C)CCCN1CCC(CO)CC1", "growth": "-27.3% (active)"}, {"smiles": "O=C(Nc1ncc(Cc2ccc(Cl)c(C(F)(F)F)c2)s1)c1ccc2nnsc2c1", "growth": "26.3% (inactive)"}, {"smiles": "O=C1Nc2ccccc2/C1=C/c1cccn1CCCCn1c2ccccc2c(=O)c2ccccc21", "growth": "51% (inactive)"}, {"smiles": "O=C(Nc1cc(Cl)ccc1O)c1ccccc1Nc1ccnc(C(F)(F)F)c1", "growth": "12.7% (inactive)"}, {"smiles": "CO[C@H]1CC(O[C@@H]2/C(C)=C/C[C@@H]3C[C@@H](C[C@]4(C=C[C@H](C)[C@@H](C5CCCCC5)O4)O3)OC(=O)[C@@H]3C=C(C)[C@@H](O)[C@H]4OC/C(=C\\C=C\\[C@@H]2C)[C@]43O)O[C@@H](C)C1O[C@H]1C[C@H](OC)[C@@H](O)[C@H](C)O1", "note": "(stereo partly drawn)", "growth": "-72.5% (active)"}, {"smiles": "O=C1CCC(C(=O)N/N=C/c2ccc([N+](=O)[O-])cc2)N1", "note": "(stereo not drawn)", "growth": "110% (inactive)"}, {"smiles": "Cc1c(C(=O)NO)sc2ncnc(Nc3ccc(NC(=S)Nc4ccccc4)cc3)c12", "growth": "104% (inactive)"}]}]}
